ClpP mod = qHTS Assay for Activators of ClpP; ATP-dependent Clp protease proteolytic subunit (Bacillus subtilis (strain 168)), P80244; purified B. subtilis ClpP, FRET peptide cleavage, 20 min; Potency, µM (titrated, usually from 57.5 µM), without a hit: at the top dose activity change, negative = active; 340,000 compounds, 1.9% hits; AID 651965, 2013; active = well fitted falling curve with a large enough effect; inconclusive = small, poorly fitted or top-dose-only effect; inactive = no such curve, though single readings can be large or run the other way; note: potency is the fitted concentration of half-maximal effect; the source files actives as falling curves though it sought activators and does not explain the sign; nearly all actives have a fitted effect of over 65% in size
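Purified B. subtilis ClpP, 10 microg/mL final in Tris/HCl pH8 with KCl, BSA, glycerol and Tween-20, cleaved an Abz/nitrotyrosine-quenched decapeptide. Fluorescence (ex 320, em 430) was read at 0 and 20 min at room temperature. Delta was normalized to 5.8 microM ADEP and DMSO/no-enzyme controls.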
Menin MLL FP TR = inhibitors of human menin-MLL interaction, mutant MLL peptide; O00255; AID 1768; 270,000 compounds, 0.23% hits; Menin + Texas Red MLL mutant peptide, fluorescence polarization; Potency, µM (titrated, usually from 61.6 µM), inactives show at the top dose FP activity change, negative = inhibition, actives largely listed as inhibitors; active = well fitted inhibition curve with a large enough effect in the polarisation, with a control signal flat, not every such curve was filed as active; inconclusive = small, poorly fitted or top-dose-only effect, or effect the other way, or a change in a side signal; inactive = no such curve, though single readings can be large or run the other way; the % refers to the polarisation; note: potency is the fitted concentration of half-maximal effect; % of control where 0% means no effect
Menin MLL FP FL = inhibitors of human menin-MLL interaction, wild-type MLL peptide. FP activity change, % at 61.4 µM. AID 1766. 290,000 tested, under 10 active. Fluorescence polarization, fluorescein-MLL peptide displacement from menin; active = well fitted curve in the direction sought with a large enough effect in the polarisation, not every such curve was filed as active; inconclusive = small, poorly fitted or top-dose-only effect, or effect the other way, or a change in a side signal; inactive = no such curve, though single readings can be large or run the other way; the % refers to the polarisation; note: % of control where 0% means no effect
PINK1 modulator = modulators of PINK1 expression. PINK1 immunofluorescence, high-content cytometry, 24 h. Potency, µM (highest dose often 76.6 µM), for the others: top-dose activation (PINK1 increase), most hits filed as activators. 410,000 compounds, 0.2% hits; active = well fitted activation curve with a large enough effect; inconclusive = small, poorly fitted or top-dose-only effect; cell line not stated here; note: potency is the fitted concentration of half-maximal effect; % of control where 0% means no effect; nearly all actives have a fitted effect of over 65% in size
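Stable cell line treated 24 h with compounds at 5 concentrations (CCCP controls), then fixed and immunostained for PINK1 plus nuclear and cell stains; PINK1 immunofluorescence quantified by laser-scanning microplate cytometry.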
CXXC DNA block = MLL CXXC-DNA interaction inhibition. MLL-CXXC / FITC-HOXA9 DNA fluorescence polarization. Potency, µM (titrated, usually from 115 µM), without a hit: top-dose activity change, negative = inhibition, actives largely listed as inhibitors. 290,000 compounds, 0.037% hits. AID 2662. Q03164; active = well fitted inhibition curve with a large enough effect in the polarisation, with a control signal flat, not every such curve was filed as active; inconclusive = small, poorly fitted or top-dose-only effect, or effect the other way, or a change in a side signal; inactive = no such curve, though single readings can be large or run the other way; the % refers to the polarisation; note: potency is the fitted concentration of half-maximal effect
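Purified MLL-CXXC (added from a 7 uM solution) was preincubated 5 min at ambient with pinned compounds in 50 mM Tris-HCl pH 7.5, 50 mM NaCl, 1 mM DTT, 0.05% BSA. Fluorescein-labeled HOX-A9 DNA (50 nM solution) followed, 30 min, then polarization read.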
Epigenetic reg = regulators of epigenetic silencing causing reporter derepression in mouse cells. Potency, µM (top dose mostly 53.9 µM), for inactives: at the highest dose GFP activation, most hits filed as activators. 280,000 compounds, 0.2% hits. murine LDR cells, GFP reporter derepression, 30 h. AID 1865; active = well fitted activation curve with a large enough effect; inconclusive = small, poorly fitted or top-dose-only effect; note: potency is the fitted concentration of half-maximal effect; % of control where 0% means no effect; nearly all actives have a fitted effect of over 60% in size
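Derepression of a silenced CMV-GFP reporter in murine LDR cells is scored by enumerating GFP-positive cells with a laser-scanning microplate cytometer after 30 hours of treatment at 37 C.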
Active calls of the source: *; ? = inconclusive; . = no result given; [ ] = another dose, or the depositor's remark. A selection: hits, their analogues and other compounds. The true share with any hit is near 1.9%.

SMILES	ClpP mod	Menin MLL FP TR	Menin MLL FP FL	PINK1 modulator	CXXC DNA block	Epigenetic reg
COc1ccccc1CCNC(=O)C1CCC(=O)N(Cc2ccccc2OC)C1 (configuration not stated)	0%	.	.	0%	8%	.
Cc1ccc(C(=O)N2CCOCC2)cc1S(=O)(=O)N1CCOCC1	-5%	0%	1	3%	6%	.
COCc1ccc(C(=O)N2CCOc3c(cc(-c4cc(C)c5cccc(OC)c5n4)cc3OC)C2)o1	.	.	.	-1%	.	.
COc1cc(Cl)ccc1OCc1cc(C(=O)NC(C)Cc2cccnc2)no1 (configuration not stated)	28µM*	.	.	-1%	9%	.
CC(=O)N(CCP(=O)(c1ccccc1)c1ccccc1)Cc1ccco1	-2%	-13%	3	-2%	8%	12%
O=c1[nH]c2ccc(S(=O)(=O)N3CCN(Cc4ccccc4)CC3)cc2[nH]c1=O	28µM*	10%	-2	3%[38.3 µM]	5%	-2%
N#Cc1cn(-c2ccccc2)nc1-c1cc2ccccc2oc1=O	32µM*	-31%	3	-1%	-4%	0%
COc1ccc(CN2CCc3nnc(CNC(=O)c4cc(C)oc4C)n3CC2)c2ccccc12	.	.	.	0%	.	.
COc1cccc(/C=C(\C#N)c2nc3ccc(C)cc3[nH]2)c1	-14%	.	.	10%	.	?
COC(=O)c1c(NC(=O)COC(=O)[C@@H](NS(=O)(=O)c2ccc(C)cc2)C(C)C)sc2c1CCC2	28µM*	-11%	3	0%	?	7%
COc1c(N)c2ccccc2[nH]c1=O	32µM*	25%	6	2%	1%	0%
Cc1ccsc1C1Nc2ccccc2-c2nc3ccccc3n21 (configuration not stated)	74%	?	10	3%	0%	2%
COc1ccc(-c2nnc(Nc3nc4c(OC)cccc4s3)o2)cc1	40µM*	16%	-7	9%	15%	-4%
O=C(Nc1ccc(Br)c2ccccc12)c1ccc2ccccc2c1O	?	?	?	25µM*	-10%	5%
O=C(N/N=C/c1cn(-c2cccs2)nc1-c1ccccc1)c1ccccc1Br	22µM*	?	-1	2%	?	0%
CN1CCN(CCCNC(=O)Cn2c(-c3cccs3)cc3ccccc32)CC1	11µM*	.	.	-1%	.	1%
O=[N+]([O-])c1ccc(O/N=[N+](\[O-])N2CCCCC2)c([N+](=O)[O-])c1	.	.	.	-1%	.	.
COc1ccc(-n2c(N)c(C(=O)NCc3ccco3)c3nc4ccccc4nc32)c(OC)c1	11µM*	17%	12	10%	9%	0%
Cc1ccc(Cl)cc1NC(=O)COC(=O)CC(C)(C)CC1=NS(=O)(=O)c2ccccc2N1	2%	.	.	2%	.	0%
CCc1ccc(CNC(=O)c2ccc3c(c2)c(C)c(C)n3Cc2ccccc2)cc1	25µM*	.	.	-1%	.	-2%
COc1cc(OC)c2c(-c3cccc(-c4cccc(C)c4)c3)cc(=O)oc2c1	22µM*	-13%	-1	0%	.	0%
CC(C)CNC(=S)N(Cc1ccco1)Cc1cc2cc3c(cc2[nH]c1=O)OCCO3	32µM*	-7%	8	9%	-5%	0%
CSc1nnc(CCNC(=O)c2ccc(-c3cccc(F)c3)cc2)n1-c1ccc(F)cc1	.	.	.	0%	.	.
CCCc1c(O)c2ccccc2[nH]c1=O	14µM*	4%	5	-1%	4%	0%
COC(=O)C1=C(C)NC(C)=C(C(=O)OC)C1C(=O)OCCN1C(=O)c2ccccc2C1=O	7.1µM*	-2%	-3	1%	-3%	0%
SMILES	ClpP mod	Menin MLL FP TR	Menin MLL FP FL	PINK1 modulator	CXXC DNA block	Epigenetic reg
CCN(Cc1ccccc1)S(=O)(=O)c1ccc2[nH]c3c(c2c1)CCCCC3	?	.	.	?	.	-1%
COc1cccc2[nH]c3c(N4CCCCC4)ncnc3c12	28µM*	-18%	6	0%[38.3 µM]	6%	-6%
CN(C)c1ccc(-c2noc(C3CCN(S(=O)(=O)c4cccc(Cl)c4)CC3)n2)cc1	20µM*	-26%	9	-3%[38.3 µM]	8%	0%
Cn1c(-c2ccc(-c3ccccc3)cc2)c[nH]c1=S	13µM*	6%	-1	-1%	-23%	-1%
Cc1c2cccn2cc[n+]1C	10µM*	0%	-5	6%	4%	6%
CCN1/C(=C/C(C)=O)Sc2ccc(OC)cc21	-6%	?	3	1%	-1%	-1%
Cc1cc(C(=O)OC(C(=O)Nc2cccc(C(F)(F)F)c2)c2ccccc2)c(C)o1 (configuration not stated)	-16%	7%	4	35µM*	5%	0%
O=C(NCC1CCCN(Cc2nccs2)C1)c1cccc2ccccc12 (configuration not stated)	35µM*	.	.	0%	12%	.
COc1ccc(-n2c(C)cc(/C=C3\SC(=S)NC3=O)c2C)cc1	2%	?	?	32µM*	58%	25µM*
CN(C)c1ccc(-c2nnc(SCC(=O)NCc3ccco3)n2C)cc1	-8%	.	.	-1%	.	.
CCC1(C2CCN(C(=O)c3cc(F)ccc3F)CC2)NC(=O)N(CCc2scnc2C)C1=O (configuration not stated)	.	.	.	0%	.	.
COC(=O)c1ccccc1-c1cc(C)cc2c1OC(CNC(=O)c1cnc(C)cn1)C2 (configuration not stated)	.	.	.	1%	.	.
COc1cc(OC)cc(-c2nc3cc(C)ccc3o2)c1	25µM*	0%	0	17%	2%	-1%
COC(=O)/C(C#N)=C/c1c(-c2ccccc2)nc2n1CCS2	.	.	-1	-1%	-5%	5%
COc1cccc(S(=O)(=O)Nc2ccc3c(c2)OCCO3)c1	14µM*	1%	-3	-1%	-8%	.
CCOC(=O)c1c(N)n(-c2ccc(C)c(C)c2)c2nc3ccccc3nc12	4%	.	.	-1%	.	1%
COCc1c(C(=O)NC2CCCCCC2)cnn1-c1nccc(-c2cc(C)sc2C)n1	.	.	.	0%	.	.
O=C(O)c1sc2cc(C(F)(F)F)cnc2c1-c1ccccc1	-5%	.	-1	4%	-5%	0%
O=C(C[N+]1(CCO)CCOCC1)c1cccc2ccccc12	0%	.	.	-1%	.	.
CN(C)c1nc2cc3c(cc2cc1CN(CC1CCCO1)C(=O)c1cccc(F)c1)OCO3 (configuration not stated)	.	.	.	2%	.	.
COc1ccc(F)c(CN2CCOc3ccc(CN4CCC(O)(c5cccnc5)CC4)cc3C2)c1	.	.	.	0%	.	.
CC(C)NCC(O)Cn1c2c(c3ccccc31)CCc1c-2cnn1-c1ccccc1 (configuration not stated)	8.9µM*	?	-3	-6%	3%	1%
COc1ccc(OC)c(C(c2nnnn2C2CCCC2)N2CCN(c3ccc(F)cc3)CC2)c1 (configuration not stated)	-6%	-26%	-1	-2%	-2%	0%
CNC(=S)Nc1cccc([N+](=O)[O-])c1	.	4%	-1	-1%	29%	0%

Screens deposited in PubChem BioAssay by National Center for Advancing Translational Sciences (NCATS).
